Bioassay records from PubChem BioAssay.
12-LOX inh = Primary qHTS assay for inhibitors of human arachidonate 12S-lipoxygenase (ALOX12): Round 2; Polyunsaturated fatty acid lipoxygenase ALOX12 (Homo sapiens), P18054; purified 12hLO, xylenol orange hydroperoxide absorbance; Potency, µM (highest dose often 108 µM), for inactives: at the highest dose activity change, negative = inhibition, hits mostly inhibitors; 1.1% of 580,000 active; note: potency is the fitted concentration of half-maximal effect
Target sequence (P18054 whole entry, looked up): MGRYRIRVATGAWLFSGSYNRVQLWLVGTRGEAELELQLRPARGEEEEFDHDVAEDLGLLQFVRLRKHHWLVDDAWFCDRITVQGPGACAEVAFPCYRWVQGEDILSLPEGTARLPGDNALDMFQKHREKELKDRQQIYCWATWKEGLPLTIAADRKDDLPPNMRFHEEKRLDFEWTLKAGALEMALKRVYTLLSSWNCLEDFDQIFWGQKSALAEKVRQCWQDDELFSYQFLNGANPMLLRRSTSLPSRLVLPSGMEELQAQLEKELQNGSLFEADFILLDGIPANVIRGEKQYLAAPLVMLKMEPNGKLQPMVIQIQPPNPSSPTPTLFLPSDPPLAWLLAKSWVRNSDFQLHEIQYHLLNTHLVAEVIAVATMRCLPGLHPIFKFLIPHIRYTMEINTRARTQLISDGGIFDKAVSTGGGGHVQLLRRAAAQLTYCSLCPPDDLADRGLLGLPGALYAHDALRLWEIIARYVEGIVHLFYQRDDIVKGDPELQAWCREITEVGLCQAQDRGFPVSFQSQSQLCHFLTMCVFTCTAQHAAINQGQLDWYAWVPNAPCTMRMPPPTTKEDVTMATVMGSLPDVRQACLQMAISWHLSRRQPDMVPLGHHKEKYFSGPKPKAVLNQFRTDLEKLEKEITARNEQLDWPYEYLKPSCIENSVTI
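Purified human 12hLO (150 nM final) in 25 mM Hepes, 0.01% Triton X-100, pH 7.0 was preincubated 15 min at room temperature with compound. Then 40 uM arachidonic acid was added, 30 min. Hydroperoxide was read by Fe-XO absorbance ratio 573/405 nm.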
HT1080NT lethal = qHTS for induction of synthetic lethality in tumor cells producing 2HG: qHTS for the HT-1080-NT fibrosarcoma cell line; HT-1080-NT fibrosarcoma viability, CellTiter-Glo ATP luminescence, 48 h; Potency, µM (doses to about 46.1 µM), inactives show at the highest dose activity, negative = less viability, actives largely listed as cytotoxic; 1.6% of 360,000 active;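 note: NT is the 2HG producing partner of a matched IDH1 knockdown line; potency is the fitted concentration of half-maximal effect; 0% = DMSO-treated cells and -100% = media-only wells without cells; nearly all actives have a fitted effect of over 55% in size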
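Toxicity toward the 2HG-producing NT line was scored as %Activity, normalised to DMSO and no-cell wells, from CellTiter-Glo luminescence after 48 hours' treatment.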
TDP1 cell noCPT = qHTS for Inhibitors of human tyrosyl-DNA phosphodiesterase 1 (TDP1): qHTS in cells in absence of CPT; 15% of 420,000 active; DT40 Tdp1-/- hTDP1 cells, no CPT, ATP luminescence, 48 h; Potency, µM (series often up to 46.2 µM), without a hit: at the top dose activity change, negative = growth inhibition, most hits filed as inhibitors; note: potency is the fitted concentration of half-maximal effect; nearly all actives have a fitted effect of over 55% in size
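Luminescent ATP content (CellTiter-Glo) served as the growth readout. Knockout chicken DT40 cells expressing human TDP1 were exposed to compounds without camptothecin for a minimum 48 hr at 37 °C.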
TDP1 cell CPT = qHTS for Inhibitors of human tyrosyl-DNA phosphodiesterase 1 (TDP1): qHTS in cells in presence of CPT | chicken DT40 Tdp1-/-;hTDP1 cells + 20 nM CPT, ATP luminescence, 48 h | Potency, µM (titrated, usually from 46.2 µM), for the others: at the top dose activity change, negative = growth inhibition, most hits filed as inhibitors | 12% of 420,000 active; note: potency is the fitted concentration of half-maximal effect; nearly all actives have a fitted effect of over 55% in size
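Chicken DT40 Tdp1-/- cells complemented with human TDP1, 400 cells/well, exposed to compounds plus 20 nM camptothecin for at least 48 h at 37 C; viability read as ATP content by CellTiter-Glo luminescence.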
IL-1B inflam inh = qHTS for Inhibitors of Inflammasome Signaling: IL-1-beta AlphaLISA Primary Screen; activity change, % at 57.5 µM; 4.7% of 360,000 active; THP-1 LPS/ATP IL-1B secretion, AlphaLISA, 16 h; active compounds read low; AID 743279, 2014; in the data active = activity change below about -50%; inconclusive = mostly about -30% to -49%
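Secreted IL-1B measured by AlphaLISA bead assay after 16 h compound exposure of THP-1 cells; compounds (final up to 57.5 uM) added 1 h before LPS (250 ng/mL) and ATP (1.25 mM) stimulation; lower signal means less secretion.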
HT1080 IDH1KD tx = qHTS for induction of synthetic lethality in tumor cells producing 2HG: qHTS for the HT-1080-IDH1KD cell line | AID 686971, 2013 | Potency, µM (series often up to 46.1 µM), for the others: at the top dose activity, negative = toxicity, most hits filed as cytotoxic | HT-1080 IDH1 knockdown viability, ATP luminescence, 48 h | 2% of 360,000 active;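 note: potency is the fitted concentration of half-maximal effect; 0% = DMSO wells and -100% = cell-free medium wells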
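IDH1KD HT-1080 cells, 750/well, RPMI + 5% FBS; compound pinned after 2 h settling; 48 h, 37 °C; CellTiter-Glo luminescence; % activity normalised to DMSO and no-cell wells; curves fitted, classed by r2 and efficacy.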
Starred values were filed as active, the others as inactive; i = inactive; ? = inconclusive; nt = no result shown; [ ] = remark or other dose. The full list was thinned out, with hits kept by preference. Unless noted, calls come from the whole dose curve; as a rule, active = well fitted curve in the direction sought with a large enough effect; inconclusive = small, poorly fitted or top-dose-only effect, or another doubt; inactive = no such curve, though single readings can be large; an effect the other way counts as inactive or inconclusive. Unless noted, % is set by controls: 0 for no effect and ±100 for the full control effect.

SMILES	12-LOX inh	HT1080NT lethal	TDP1 cell noCPT	TDP1 cell CPT	IL-1B inflam inh	HT1080 IDH1KD tx
Cc1ccc2cc(CN(CC3CCCO3)S(=O)(=O)c3ccc4c(c3)OCCO4)c(=O)[nH]c2c1C (centres undefined)	-4%	5%	21µM*	18µM*	-5	10%
NC(=O)CC(NC(=O)Cc1ccc(Br)cc1)c1ccc(N2CCN(c3ccccc3)CC2)c([N+](=O)[O-])c1 (centres undefined)	-3%	-29%	?	16µM*	20	-24%
CC(C)Cc1ccc(-c2ccc3nccn3c2)cc1	?	?	18µM*	?	7	?
CC1(C)CC(=O)C=C(C#CC2(O)CCCCC2)C1	-10%	5.2µM*	5.2µM*	7.3µM*	-108*	13µM*
CN(Cc1cccs1)C(C(=O)NC1CC1)c1ccccc1 (centres undefined)	16%	nt	nt	nt	nt	nt
O=C1CC(c2cccnc2)c2cc3c(cc2N1)OCCO3 (centres undefined)	8%	-2%	-14%	1%	5	0%
COC(=O)c1sc2nc(-c3ccco3)ccc2c1N	?	11%	?	-16%	9	8%
Cc1ccc(NC(=O)CCn2nc(-c3ccccc3)c3ccccc3c2=O)c(C)c1	-15%	nt	?	21µM*	nt	nt
COc1ccc(-c2noc(CSc3nc4ccccc4[nH]3)n2)cc1OC	-21%	nt	18µM*	23µM*	nt	nt
O=C(CCn1nnc(-c2ccccc2)n1)N1CCCC2(CCNCC2)CC1	9%	nt	nt	nt	nt	nt
Cn1cc(C(=O)N2CCN(Cc3cccc4ccccc34)CC2)c(-c2ccc3c(c2)OCCCO3)n1	11%	nt	nt	nt	nt	nt
CC(C)Oc1cccc(-c2noc(-c3ccc(S(=O)(=O)NC4CC4)o3)n2)c1	9%	nt	nt	nt	nt	nt
Fc1ccc(Sc2nc(-c3ccccc3)nnc2C(F)(F)F)cc1	0%	23µM*	13µM*	5.8µM*	-120*	23µM*
CCc1ccc(CNC(=O)C2COc3ccccc3C2)cc1 (centres undefined)	-5%	nt	1%	-7%	nt	nt
COc1cc(OC)cc(OC(C)C(=O)Nc2cc(Cl)ccc2OC)c1 (centres undefined)	-4%	nt	nt	nt	nt	nt
CC(C)NC(=O)C[C@@H]1C[C@H]2O[C@H](CNC(=O)NC(C)C)[C@@H](O)[C@H]2O1	5%[176 µM]	nt	nt	nt	nt	nt
O=C(NCc1cccnc1)/C(=C\c1ccc(-c2ccc(Cl)c(Cl)c2)o1)S(=O)(=O)c1ccccc1	-25%	?	4.6µM*	4.6µM*	-107*	?
CCOC(=O)C1=CCN(S(=O)(=O)c2ccccc2F)C1c1cccc(Br)c1 (centres undefined)	192%	?	?	?	16	?
O=C(CCCc1nc2ccccc2s1)NC1CCCCC1	16%	nt	nt	nt	nt	nt
CCOc1ccc2nc(NC(=O)CSC3=NCCS3)sc2c1	4%	-6%	?	23µM*	-92*	-7%
Cc1onc(-c2ccccc2Cl)c1C(=O)OCC(=O)c1c(N)n(C)c(=O)n(C)c1=O	1%	-6%	7.3µM*	7.3µM*	-21	-10%
CCOC(=O)c1ccc(NC(=O)c2ccc(C)c(S(=O)(=O)N3CCOCC3)c2)cc1	-24%	?	23µM*	?	-14	?
CCCN(Cc1ccc(F)cc1)C(=O)c1cnc(-c2ccc(C)cc2)[nH]c1=O	44%	nt	nt	nt	nt	nt
CC(=O)c1ccc(N2CCN(C(=O)C3CCN(S(=O)(=O)c4ccc(Br)s4)CC3)CC2)cc1	-12%	nt	16µM*	?	nt	nt
CCS(=O)(=O)c1nc(-c2ccc(Cl)cc2)cc(C(F)(F)F)n1	4%	nt	nt	nt	nt	nt
SMILES	12-LOX inh	HT1080NT lethal	TDP1 cell noCPT	TDP1 cell CPT	IL-1B inflam inh	HT1080 IDH1KD tx
CN(C)NC(=S)NC(=O)C12CC3CC(CC(C3)C1)C2	?	-13%	8.2µM*	4.1µM*	0	4%
CC(C)NC(=O)N[C@H]1C[C@H]2C(=O)NC[C@@H](CCC(=O)N3CCN(C)CC3)N2C1	13%[176 µM]	nt	nt	nt	nt	nt
COc1ccc(/C=C/C(=O)OCC(=O)NCCC2=CCCCC2)cc1	2%	4%	-12%	-16%	4	5%
N#CC1=C(N)Oc2n[nH]c(-c3ccc4ccccc4c3)c2C1c1ccc(O)cc1 (centres undefined)	-3%	nt	nt	nt	nt	nt
Cc1cc(/C=C2\NC(=O)NC2=O)c(C)n1-c1ccc(N2CCOCC2)cc1	i	18%	21µM*	?	-6	21%
CC(=O)c1cccc(S(=O)(=O)NCC(c2ccco2)N2CCCCC2)c1 (centres undefined)	?	14%	16µM*	?	13	0%
Cc1cccc(/C=C(/C(=O)N(C)Cc2ccccc2)c2cccs2)c1	0%	nt	nt	nt	nt	nt
CC(C)(C)C1CCC(CN2C(Nc3ccccc3)=NC[C@@H]2Cc2ccccc2)CC1 (some centres undefined)	?	-17%	13µM*	23µM*	?	-25%
CC1CCCN(C(=O)CSc2nnc(-c3ccccc3)o2)C1 (centres undefined)	2%	nt	nt	nt	nt	nt
COc1ccccc1NC(=O)Cc1nn(C)c(=O)c2ccccc12	?	4%	8.2µM*	16µM*	3	-6%
Cn1c(-c2sccc2OCc2ccc(Cl)cc2Cl)n[nH]c1=S	28µM*	-11%	?	?	9	-10%
Cc1ccccc1-c1cc(C(=O)NC2CCCCCC2)c2cccc(Cl)c2n1	11%	nt	nt	nt	nt	nt
COc1cc(Nc2ccccn2)cc(C(=O)Nc2cccc(C(F)(F)F)c2)c1	-48%	?	?	16µM*	-5	?
Clc1nc2ccccc2nc1-c1ccccc1	3%	22%	-23%	-17%	2	15%
CC(C)C[C@H]1CN([C@@H](Cc2ccccc2)CN2CCC[C@@H]2CN2C(=O)C(=O)NC[C@@H]2Cc2ccccc2)C(=O)C(=O)N1CCc1ccccc1	0%	?	16µM*	16µM*	-67*	?
Cc1cccc(C)c1OCC(=O)Nc1ccccc1C(=O)O	-23%	nt	nt	nt	nt	nt
O=C(COC(=O)c1ccccn1)Nc1nc(-c2ccccc2)cs1	-16%	14%	-15%	-13%	-2	11%
Cc1cc(O)c(-c2cc(C(=O)Nc3cccc(C(F)(F)F)c3)[nH]n2)cc1C	-13%	nt	nt	nt	nt	nt
